Screening results (PubChem BioAssay)
Marburg entry inh – blocks Marburg virus binding to or entry into cells; Marburg virus pseudotyped entry inhibition, cell reporter; Potency, µM (doses to about 37.8 µM), without a hit: at the top dose activity change, negative = inhibition, hits mostly inhibitors; 300,000 tested, 1.8% active; calls by dose curve; tested in HEK293 cells; note: potency is the fitted concentration of half-maximal effect; % is set by controls: 0 for no effect and ±100 for the full control effect
Shiga toxin inh – Shiga toxin inhibition. inhibition, % at 38.7 µM. AID 2315. Vero cells, Shiga toxin protein synthesis inhibition reporter. 290,000 tested, 9.2% active; in the data active = inhibition mostly above about 28%, no sharp cut-off; inactive = mostly below about 43%; note: 0% is about no effect
LASV entry inh – blocks Lassa virus binding to or entry into cells; Lassa virus pseudotype entry inhibition, cell reporter; Potency, µM (titrated, usually from 37.9 µM), without a hit: top-dose activity change, negative = inhibition, usual class: inhibitors; 300,000 tested, 1.2% active; AID 540256; calls by dose curve; tested in HEK293 cells; note: potency is the fitted concentration of half-maximal effect; % is set by controls: 0 for no effect and ±100 for the full control effect; nearly all actives have a fitted effect of over 50% in size
Cycloheximide cs – counter-screen hit for Shiga toxin inhibitors, cycloheximide. cell reporter, cycloheximide protein synthesis inhibition counterscreen. 300,000 tested, 12% active. AID 2314. max response, %; in the data active = max response mostly above about 13%, no sharp cut-off; inactive = mostly below about 14%; note: read at 38.3 µM for the half of the compounds with a filed dose; 0% is about no effect
VACV Venus inh – vaccinia inhibition (Venus reporter); Vaccinia virus Venus reporter expression, fluorescence; Potency, µM (highest dose often 36.5 µM), inactives show at the highest dose activity change, negative = inhibition, hits mostly inhibitors; 330,000 tested, 0.46% active; AID 720580; calls by dose curve; tested in A549 cells; note: potency is the fitted concentration of half-maximal effect; % is set by controls: 0 for no effect and ±100 for the full control effect; nearly all actives have a fitted effect of over 30% in size
VACV mCherry inh – vaccinia inhibition (mCherry reporter); Vaccinia virus mCherry reporter infection, fluorescence; Potency, µM (series often up to 36.5 µM), for inactives: at the top dose activity change, negative = inhibition, usual class: inhibitors; 310,000 tested, 0.63% active; AID 720579; calls by dose curve; tested in A549 cells; note: potency is the fitted concentration of half-maximal effect; % is set by controls: 0 for no effect and ±100 for the full control effect; nearly all actives have a fitted effect of over 35% in size
The depositor's hits bear a star; i = inactive; ? = inconclusive; . = no result shown; [ ] = dose if it differs, or a comment. Many of the other results were omitted from the sample, so hits are more common in it than they were.

SMILES	Marburg entry inh	Shiga toxin inh	LASV entry inh	Cycloheximide cs	VACV Venus inh	VACV mCherry inh
Cc1ccc(-n2c3nc(=O)[nH]c(=O)c-3cc3c(C)nn(-c4ccccc4)c32)cc1C	-13.6%[46.1 µM]	.	-18.1%[46.1 µM]	.	-2.2%	-2.1%
O=C1C(=O)N(CCN2CCOCC2)[C@@H](c2ccccn2)/C1=C(\O)c1ccccc1	23.2%	.	.	.	.	.
C=CCOc1c(Cl)cc(CNc2ccc(N(C)C)cc2)cc1OC	?	84.7	?	41.9*	.	.
CCOc1ccccc1CNC(=O)C1CCN(c2nn3cc(-c4ccc(F)cc4)nc3s2)CC1	.	.	14.0%[46.1 µM]	.	-10.2%	-3.9%
COc1ccc(Cl)cc1NS(=O)(=O)c1cccc(C(=O)NCCCN2CCCC2=O)c1	15.8%	-12.3	-5.5%	-2.0	-21.5%	-2.2%
COc1cccc(/C=C/C(=O)c2ccc3c(c2)OCCO3)c1OC	?	.	?	47.2*	?	?
CC(=O)Nc1ccccc1-c1nc(CNC(=O)c2ccc(-n3cccn3)cc2)c(C)o1	.	.	.	.	0.9%	-12.8%
CC(=O)NC(c1ccc(N(C)C)cc1)c1cc(Cl)c2cccnc2c1O (stereo unspecified)	.	.	.	.	?	3.16µM*
CCc1ccc(C(=O)c2cn(CC(=O)Nc3cc(OC)ccc3OC)c3ccc(Cl)cc3c2=O)cc1	-21.0%[46.1 µM]	.	18.2%[46.1 µM]	.	1.9%	-3.5%
COc1ccc2c(c1)CCc1c(C(=O)Nc3ccccc3C(F)(F)F)noc1-2	?	.	8.1%[46.1 µM]	.	-3.7%	-13.4%
Cc1nc(SCC(=O)Nc2ccc(F)cc2)c(C#N)c(C)c1CC(=O)c1ccc(Br)cc1	?	-12.8	11.2µM*	-1.0	-21.5%	.
Cn1cccc1CC(=O)N/N=C\c1cccs1	5.2%	15.5	8.8%	9.2	-7.2%	-17.5%
O=C(Nc1cccc(NC(=O)c2ccc(Cl)cc2)n1)c1ccc(Cl)cc1	4.0%	-35.0	-7.7%	1.2	-22.3%	-13.0%
CS(=O)(=O)N1CCC(N2CCN(Cc3ccccc3)C(=O)C2=O)CC1	.	.	19.7%[46.1 µM]	.	-0.9%	-8.5%
CCOC(=O)c1cnc2ccccc2c1Nc1ccc(C(=O)O)cc1	?	-5.9	0.8%[46.1 µM]	11.6	-10.1%	i
Cc1cccc(C(=O)Oc2ccc3ccc(O)cc3c2)c1	.	.	.	24.8*	.	.
Cc1cc(N2CCOCC2)nc2ccc(NC(=O)CCC(=O)N3CCCC(C)C3)cc12 (stereo unspecified)	21.8%	92.0	1.4%	54.3*	.	.
COc1ccc(C(=O)Nc2cc(Cl)ccc2OC(=O)c2ccc(OC)cc2)cc1	?	89.1*	?	65.5*	-16.7%	-15.4%
COc1cc2c(cc1NC(=O)COC(=O)C1CC(=O)N(Cc3ccco3)C1)oc1ccccc12 (stereo unspecified)	-2.9%	63.1	20.3%	22.6*	-14.9%	-19.5%
COc1ccc(CN2C(=O)CSCC2(C)C(=O)NCc2ccccc2)cc1 (stereo unspecified)	.	.	.	.	-2.7%	-14.7%
O=C(NCc1ccccc1)c1cc(-c2ccco2)on1	8.7%	64.7*	-12.4%	33.6*	.	.
O=C(Nc1ccccc1F)C(=O)c1cn(CC(=O)N2CCCCC2)c2ccccc12	19.3%[46.1 µM]	53.9*	-1.9%	32.7*	-11.0%	i
COc1ccc(S(=O)(=O)N(C)C[C@H]2OCc3cnnn3CCCC(=O)N([C@H](C)CO)C[C@@H]2C)cc1	.	.	.	.	-6.5%	i
N/C(=N\OC(=O)N1CCOCC1)c1ccc(Cl)cc1	10µM*	52.6*	?	55.2*	-13.3%	-13.9%
O=C(Cc1cccs1)NCc1cccc(CNC(=O)Cc2cccs2)c1	.	-10.6	.	-3.1	-10.3%	-4.2%
O=C(CNC(=O)c1ccc(Cl)cc1)N/N=C/C=C/c1ccccc1	0.2%[46.1 µM]	5.8	-19.0%[46.1 µM]	-1.2	-17.4%	i
COc1ccc2c(c1)OC(C)CN(CCNC(=O)C1CCOC1)C2 (stereo unspecified)	.	.	.	.	7.4%	-4.4%
CCN1CCC(=NNC(=O)c2ccco2)CC1	?	52.6*	26.4%	55.6*	0.7%	-9.9%
COc1ccc2cc(/C=C/C(=O)c3ccco3)c(Cl)nc2c1	.	91.3	.	38.4*	.	.
